Data: PubChem BioAssay (EPA / NIEHS)
Activity calls are given as the source filed them. The calls were made as follows: active = hit-call score of the fitted dose curve at least 0.9, where 1 is the maximum; inactive = score below 0.9.

Key:
[1] = ATG_CRE_CIS: Attagene CIS-FACTORIAL HepG2 Assay for human cAMP Responsive Element (CRE) binding protein 3 (AID 2282926); conditions: HepG2 CRE cis-reporter, Attagene multiplexed mRNA; actives raise or lower the signal
Procedure, shortened: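 Transfected HepG2 were treated for 24 hours, then RNA was extracted and reporter cDNA amplified with sequence-specific primers. Labelled fragments were separated by capillary electrophoresis, and the CRE signal was fitted bidirectionally with DMSO as baseline.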

[2] = biological target: CCAAT/enhancer-binding protein beta (Homo sapiens) (UniProt P17676); test: ATG_C_EBP_CIS: Attagene CIS-FACTORIAL HepG2 Assay for human CCAAT/Enhancer Binding Protein (C/EBP) beta (AID 2282927); conditions: HepG2 Attagene cis-factorial transcription factor reporter; actives raise or lower the signal
Procedure, shortened: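 Endogenous transcription factor activity in human liver HepG2 cells is inferred from induction of a CEBPB-linked reporter mRNA. Exposure lasts 24 h; activity is fitted in both directions relative to DMSO.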

[3] = ATG_CMV_CIS: Attagene CIS-FACTORIAL HepG2 Assay for human CMV (Internal Marker) (AID 2282928); conditions: HepG2 CMV promoter reporter, transcription factor profiling; actives raise or lower the signal;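 also: endpoint acts as a background internal control marker rather than a target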
Procedure, shortened: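 Cell system: HepG2, transiently transfected multiple reporter units under cis promoters. Exposure: 24 h. Detection: RT-PCR, FAM labeling, HpaI digestion, capillary electrophoresis. Analysis: bidirectional, DMSO baseline.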

[4] = biological target: Aryl hydrocarbon receptor (Homo sapiens) (UniProt P35869); test: ATG_Ahr_CIS: Attagene CIS-FACTORIAL HepG2 Assay for human Aryl Hydrocarbon Receptor (Ahr) (AID 2282930); conditions: HepG2 AhR cis-factorial reporter transcription; actives raise or lower the signal
Procedure, shortened: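 Transient MRTU transfection of HepG2 → 24 h compound exposure → total RNA, oligo(dT) RT → PCR, 6-FAM extension, HpaI cut → CE fluorescence. DMSO = baseline; bidirectional curve fit.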

[5] = ATG_AP_1_CIS: Attagene CIS-FACTORIAL HepG2 Assay for human Activator Protein 1 (AP-1) (AID 2282931); conditions: HepG2 Attagene cis-factorial AP-1 reporter mRNA; actives raise or lower the signal
Procedure, shortened: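 Reporter transcripts were measured 24 h after dosing by RT-PCR and capillary electrophoresis of fluorescent fragments. Cells: HepG2 carrying transfected cis-regulated reporter constructs reading endogenous factor activity. Gain or loss fitted against DMSO.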

[6] = ATG_AP_2_CIS: Attagene CIS-FACTORIAL HepG2 Assay for human Activator Protein 2 (AP-2) (AID 2282932); conditions: HepG2 AP-2 cis-reporter, Attagene transcription factor profiling; actives raise or lower the signal
Procedure, shortened: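 HepG2, transient MRTU transfection, cis-regulated reporters; 24 h compound exposure; RNA isolated, RT-PCR, 6-FAM labelling, HpaI digest, CE fluorescence. DMSO = negative control/baseline, bidirectional fit.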

[7] = ATG_BRE_CIS: Attagene CIS-FACTORIAL HepG2 Assay for human Bone Morphogenetic Protein (BMP) Response Element (BRE) (AID 2282933); conditions: HepG2 BMP response element reporter, Attagene transcription factor profiling; actives raise or lower the signal
Procedure, shortened: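 A HepG2 multiplex reporter system measured inducible reporter mRNA 24 h post-dosing. Detection: RT-PCR, 6-FAM primer extension, HpaI digestion, capillary electrophoresis. Activity fitted bidirectionally relative to DMSO.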

[8] = biological target: Retinoic acid receptor alpha (Homo sapiens) (UniProt P10276); test: ATG_DR5_RAR_CIS: Attagene CIS-FACTORIAL HepG2 Assay for human Retinoic Acid Receptor Alpha (RARE), DR5 submotif (AID 2282934); conditions: HepG2 Attagene cis-factorial RARE DR5 reporter, mRNA; actives raise or lower the signal;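 as to AC50: reporter responds to endogenous RAR alpha beta and gamma in HepG2 not RARA alone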
Procedure, shortened: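 Transient MRTU transfection of HepG2; 24 h compound treatment; TriZol RNA, oligo(dT) RT, PCR, FAM labelling, capillary electrophoresis. Bidirectional fit vs DMSO. Endogenous TF activity at DR5 RARE.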

[9] = biological target: Transcription factor E2F1 (Homo sapiens) (UniProt Q01094); test: ATG_E2F_CIS: Attagene CIS-FACTORIAL HepG2 Assay for human E2F Transcription Factor 1 (AID 2282935); conditions: HepG2 Attagene cis-reporter, E2F reporter RNA transcripts; actives raise or lower the signal
Procedure, shortened: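 Cis-element reporter mRNA induction in transiently transfected HepG2, 24 h exposure. Activity fitted in both directions relative to DMSO negative control.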

[10] = ATG_E_Box_CIS: Attagene CIS-FACTORIAL HepG2 Assay for human Enhancer Box (E-box) (AID 2282936); conditions: HepG2 E-box cis-reporter transcription, actives raise or lower the signal
Procedure, shortened: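 Cells: HepG2 (human liver), transient MRTU transfection. Exposure 24 h. RNA → oligo(dT) RT → PCR → 6-FAM label → HpaI → CE. Activity fitted both directions relative to DMSO.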

[11] = ATG_M_61_CIS: Attagene CIS-FACTORIAL HepG2 Assay for M61 Transcription Factor (Internal Marker) (AID 2282937); conditions: HepG2 Attagene CIS-FACTORIAL M61 internal marker reporter; actives raise or lower the signal
Procedure, shortened: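 Readout: fluorescent reporter mRNA fragments resolved by capillary electrophoresis after RT-PCR. Transiently transfected human HepG2 cells carried MRTU constructs reporting endogenous TF activity; 24 h chemical exposure; gain or loss of signal fitted relative to DMSO.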

[12] = ATG_EGR_CIS: Attagene CIS-FACTORIAL HepG2 Assay for human Early Growth Response 1 (EGR1) (AID 2282938); conditions: HepG2 Attagene CIS-FACTORIAL EGR reporter mRNA; actives raise or lower the signal
Procedure, shortened: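 Read-out: fluorescent reporter-mRNA fragments resolved by capillary electrophoresis after RT-PCR, 24 h post-dose in transiently transfected HepG2. Endogenous transcription-factor activity reported via cis-element-regulated reporter units; gain or loss fitted relative to DMSO.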

[13] = ATG_M_19_CIS: Attagene CIS-FACTORIAL HepG2 Assay for M19 Transcription Factor (Internal Marker) (AID 2282939); conditions: HepG2 Attagene CIS-FACTORIAL M19 internal marker reporter; actives raise or lower the signal
Procedure, shortened: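 Chemical-treated HepG2 (24 h) with MRTU constructs; reporter transcripts detected by fluorescent RT-PCR fragment analysis on capillary electrophoresis. Internal background marker, DMSO as baseline.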

[14] = ATG_Ets_CIS: Attagene CIS-FACTORIAL HepG2 Assay for human Erythroblast Transformation Specific (ETS) (AID 2282941); conditions: HepG2 ETS cis-reporter transcription, actives raise or lower the signal
Procedure, shortened: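 After transient cis-reporter transfection, HepG2 cells receive test chemical for 24 h. Reporter mRNA levels, measured by RT-PCR and capillary electrophoresis fluorescence, are analysed bidirectionally relative to the DMSO baseline.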

[15] = biological target: Hepatocyte nuclear factor 3-beta (Homo sapiens) (UniProt Q9Y261); test: ATG_FoxA2_CIS: Attagene CIS-FACTORIAL HepG2 Assay for human Forkhead box A2 (FOXA2) (AID 2282942); conditions: HepG2 cis-reporter transcription factor activity, 24 h; actives raise or lower the signal
Procedure, shortened: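 Readout: fluorescent reporter transcripts resolved by capillary electrophoresis after RT-PCR. Transiently transfected HepG2, 24 h compound exposure, endogenous TF activity at cis promoter elements. Gain or loss of signal fitted relative to DMSO.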

[16] = ATG_FoxO_CIS: Attagene CIS-FACTORIAL HepG2 Assay for human Forkhead box O (FoxO) (AID 2282943); conditions: HepG2 Attagene cis-reporter, FoxO element, mRNA; actives raise or lower the signal
Procedure, shortened: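 HepG2, transient MRTU transfection (cis element, endogenous TFs). Dose 24 h. TriZol RNA → oligo(dT) RT → PCR → 6-FAM primer extension → HpaI cut → CE. Gain/loss vs DMSO.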

[17] = ATG_GATA_CIS: Attagene CIS-FACTORIAL HepG2 Assay for human GATA Binding Protein (AID 2282944); conditions: HepG2 GATA cis-element reporter, Attagene multiplex mRNA; actives raise or lower the signal
Procedure, shortened: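 Transfected cis-reporter HepG2 cells were treated with chemicals for 24 hours. Total RNA was then converted to cDNA, amplified with reporter-specific primers and analysed by fluorescent capillary electrophoresis, using DMSO-treated wells as baseline.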

[18] = ATG_GLI_CIS: Attagene CIS-FACTORIAL HepG2 Assay for human Zinc Finger Protein GLI1 (AID 2282945); conditions: HepG2, Attagene cis-factorial reporter mRNA, GLI element; actives raise or lower the signal
Procedure, shortened: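 Bidirectional curve fits relative to DMSO, using reporter mRNA levels from RT-PCR plus capillary electrophoresis. Cells were HepG2 transiently carrying cis-regulated reporter constructs, harvested 24 h after dosing.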

Measured: AC50

Transcription factor E2F1 (Homo sapiens), sequence (Q01094 whole entry, looked up): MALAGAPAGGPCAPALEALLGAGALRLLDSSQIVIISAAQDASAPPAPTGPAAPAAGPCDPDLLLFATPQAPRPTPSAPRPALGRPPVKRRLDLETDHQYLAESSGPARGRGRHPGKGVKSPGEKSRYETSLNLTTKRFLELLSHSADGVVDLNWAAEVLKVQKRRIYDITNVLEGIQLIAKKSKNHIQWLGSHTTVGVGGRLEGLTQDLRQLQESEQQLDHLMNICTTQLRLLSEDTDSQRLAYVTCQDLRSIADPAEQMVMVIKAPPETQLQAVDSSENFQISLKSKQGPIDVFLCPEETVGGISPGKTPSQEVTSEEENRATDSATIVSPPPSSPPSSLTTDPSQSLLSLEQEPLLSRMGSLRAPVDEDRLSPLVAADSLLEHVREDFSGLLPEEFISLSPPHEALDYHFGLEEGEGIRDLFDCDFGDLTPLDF
Retinoic acid receptor alpha (Homo sapiens), sequence (P10276 whole entry, looked up): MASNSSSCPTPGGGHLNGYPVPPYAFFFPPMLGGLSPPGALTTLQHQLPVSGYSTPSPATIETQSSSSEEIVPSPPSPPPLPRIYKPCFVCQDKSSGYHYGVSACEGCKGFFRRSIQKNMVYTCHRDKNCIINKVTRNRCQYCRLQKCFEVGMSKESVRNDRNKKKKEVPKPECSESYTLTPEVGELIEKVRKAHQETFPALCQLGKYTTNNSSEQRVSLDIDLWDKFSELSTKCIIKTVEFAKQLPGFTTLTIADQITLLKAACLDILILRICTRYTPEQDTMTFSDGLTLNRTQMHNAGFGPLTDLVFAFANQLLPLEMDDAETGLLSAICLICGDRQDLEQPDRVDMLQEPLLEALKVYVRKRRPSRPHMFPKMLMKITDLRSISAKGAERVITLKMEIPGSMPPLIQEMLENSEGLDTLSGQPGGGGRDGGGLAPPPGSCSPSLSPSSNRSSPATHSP
Hepatocyte nuclear factor 3-beta (Homo sapiens), sequence (Q9Y261 whole entry, looked up): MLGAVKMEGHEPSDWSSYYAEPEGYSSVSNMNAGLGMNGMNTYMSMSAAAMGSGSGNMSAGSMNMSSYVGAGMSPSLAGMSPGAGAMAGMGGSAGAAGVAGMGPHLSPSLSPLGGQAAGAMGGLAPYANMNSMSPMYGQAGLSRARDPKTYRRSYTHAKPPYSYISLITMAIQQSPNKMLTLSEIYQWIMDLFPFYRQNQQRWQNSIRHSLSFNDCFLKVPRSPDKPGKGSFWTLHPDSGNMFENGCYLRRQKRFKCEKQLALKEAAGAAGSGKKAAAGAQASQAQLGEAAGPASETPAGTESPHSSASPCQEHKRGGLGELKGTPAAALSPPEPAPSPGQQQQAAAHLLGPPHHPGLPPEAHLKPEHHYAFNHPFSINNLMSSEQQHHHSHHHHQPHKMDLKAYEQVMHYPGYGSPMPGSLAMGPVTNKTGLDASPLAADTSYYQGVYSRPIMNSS
Aryl hydrocarbon receptor (Homo sapiens), sequence (P35869 whole entry, looked up): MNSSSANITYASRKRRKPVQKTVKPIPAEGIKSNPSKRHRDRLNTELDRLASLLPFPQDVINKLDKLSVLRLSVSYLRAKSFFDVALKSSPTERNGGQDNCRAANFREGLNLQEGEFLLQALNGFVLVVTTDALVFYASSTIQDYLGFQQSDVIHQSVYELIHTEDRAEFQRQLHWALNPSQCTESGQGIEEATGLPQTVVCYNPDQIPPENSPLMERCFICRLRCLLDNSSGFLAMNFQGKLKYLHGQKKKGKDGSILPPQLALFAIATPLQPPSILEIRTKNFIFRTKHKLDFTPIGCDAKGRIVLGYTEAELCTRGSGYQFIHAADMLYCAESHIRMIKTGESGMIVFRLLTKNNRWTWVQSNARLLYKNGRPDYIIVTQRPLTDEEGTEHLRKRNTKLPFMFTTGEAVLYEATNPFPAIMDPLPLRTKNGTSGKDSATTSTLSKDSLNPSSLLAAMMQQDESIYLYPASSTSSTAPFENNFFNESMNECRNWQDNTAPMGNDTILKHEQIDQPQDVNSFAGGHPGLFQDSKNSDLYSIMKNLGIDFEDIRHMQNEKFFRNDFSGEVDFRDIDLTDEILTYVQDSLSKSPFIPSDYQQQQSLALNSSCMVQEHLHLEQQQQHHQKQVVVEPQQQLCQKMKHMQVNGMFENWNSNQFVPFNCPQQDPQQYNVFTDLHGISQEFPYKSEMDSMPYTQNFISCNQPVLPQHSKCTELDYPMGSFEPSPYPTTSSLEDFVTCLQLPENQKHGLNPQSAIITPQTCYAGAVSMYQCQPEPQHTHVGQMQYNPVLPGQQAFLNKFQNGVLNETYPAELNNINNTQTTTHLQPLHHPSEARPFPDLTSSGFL
CCAAT/enhancer-binding protein beta (Homo sapiens), sequence (P17676 whole entry, looked up): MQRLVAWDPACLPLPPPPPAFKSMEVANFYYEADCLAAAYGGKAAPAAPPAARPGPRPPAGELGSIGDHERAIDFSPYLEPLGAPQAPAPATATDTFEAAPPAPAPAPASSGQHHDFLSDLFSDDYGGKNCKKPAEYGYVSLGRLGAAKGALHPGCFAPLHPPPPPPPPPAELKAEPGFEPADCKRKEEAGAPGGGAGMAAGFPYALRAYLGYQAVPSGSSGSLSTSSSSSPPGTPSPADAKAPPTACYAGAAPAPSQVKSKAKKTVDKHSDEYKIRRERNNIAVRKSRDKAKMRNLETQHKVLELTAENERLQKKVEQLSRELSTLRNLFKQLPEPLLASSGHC

CN(C)NC(=O)CCC(=O)O
inactive: [1] | [2] | [3] | [4] | [5] | [6] | [7] | [8] | [9] | [10] | [11] | [12] | [13] | [14] | [15] | [16] | [17] | [18]

CCOP(=O)(SC(C)CC)N1CCSC1=O (stereo unspecified)
inactive: [1] | [2] | [3] | [4] | [5] | [6] | [7] | [8] | [10] | [11] | [12] | [13] | [14] | [15] | [16] | [17] | [18]

C[N+]1(C)CCCCC1
inactive: [1] | [2] | [3] | [4] | [5] | [6] | [7] | [8] | [10] | [11] | [12] | [13] | [14] | [15] | [16] | [17] | [18]

CON=C(C(=O)OC)c1ccccc1CON=C(C)c1cccc(C(F)(F)F)c1
active: [2] 66.7 µM | [7] 25 µM | [10] 12.5 µM
inactive: [1] | [3] | [4] | [5] | [6] | [8] | [11] | [12] | [13] | [14] | [15] | [16] | [17] | [18]

FC(F)C(F)(F)OCC(Cn1cncn1)c1ccc(Cl)cc1Cl (stereo unspecified)
active: [1] 23.2 µM | [3] 16.2 µM | [4] 33.3 µM | [7] 58.4 µM | [8] 13 µM | [12] 50 µM | [15] 50 µM
inactive: [2] | [5] | [6] | [9] | [10] | [11] | [13] | [14] | [16] | [17] | [18]

O=C(O)c1cc(Oc2ccc(C(F)(F)F)cc2Cl)ccc1[N+](=O)[O-]
inactive: [1] | [2] | [3] | [4] | [5] | [6] | [7] | [8] | [9] | [10] | [11] | [12] | [13] | [14] | [15] | [16] | [17] | [18]

CC1(C(=O)Nc2ccc(O)c(Cl)c2Cl)CCCCC1
inactive: [2] | [3] | [4] | [6] | [10] | [11] | [13] | [14] | [15] | [16] | [17] | [18]
active: [1] 10 µM | [5] 30 µM | [7] 39.3 µM | [12] 32.2 µM

CCOP(=S)(OCC)Oc1ccc2c(C)c(Cl)c(=O)oc2c1
active: [8] 1.59 µM
inactive: [1] | [2] | [3] | [4] | [5] | [6] | [7] | [10] | [11] | [12] | [13] | [14] | [15] | [16] | [17] | [18]

N#CSCSC#N
inactive: [1] | [2] | [3] | [4] | [5] | [6] | [7] | [8] | [10] | [11] | [12] | [13] | [14] | [15] | [16] | [17] | [18]

Cc1ccn2nc(S(=O)(=O)Nc3c(F)cccc3F)nc2n1
inactive: [1] | [2] | [3] | [4] | [5] | [6] | [7] | [8] | [10] | [11] | [12] | [13] | [14] | [15] | [16] | [17] | [18]

CCOP(=S)(OCC)Oc1ccc([N+](=O)[O-])cc1
inactive: [1] | [3] | [6] | [7] | [8] | [10] | [11] | [12] | [13] | [14] | [15] | [16] | [17] | [18]
active: [2] 13.5 µM | [4] 30.9 µM | [5] 82.6 µM

COc1cccc(C(=O)NN(C(=O)c2cc(C)cc(C)c2)C(C)(C)C)c1C
inactive: [1] | [2] | [3] | [4] | [5] | [7] | [8] | [9] | [10] | [11] | [12] | [13] | [14] | [15] | [17] | [18]
active: [6] 13.1 µM | [16] 12.9 µM

CCCSP(=O)(OCC)Oc1ccc(Br)cc1Cl (stereo unspecified)
active: [1] 2.33 µM | [2] 1.81 µM | [3] 3.92 µM
inactive: [4] | [5] | [6] | [7] | [8] | [10] | [11] | [12] | [13] | [14] | [15] | [16] | [17] | [18]

CC(Oc1cccc(Cl)c1)C(=O)O (stereo unspecified)
inactive: [1] | [2] | [3] | [4] | [5] | [6] | [7] | [8] | [10] | [11] | [12] | [13] | [14] | [15] | [16] | [17] | [18]
